Measurements from the supplement of paper PMC12340641.

How the values were obtained:
[1] = molecular target: IKZF1 (dCK*-IKZF1 fusion in HEK293FT) (UniProt Q13422); assay: inhibition of IKZF1 HTRF signal (DMSO = 0%, pomalidomide 10 uM = 100%); higher = lower IKZF1 protein level; conditions: compound concentration: 5 uM, overnight (~20 h)
How it was run: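 After overnight treatment at 37 °C with 5 μM compound in single wells, HEK293FT cells (2000/well, 384-well) stably expressing an IKZF1 fusion were lysed for 30 min at room temperature. A commercial HTRF total-IKZF1 antibody kit was incubated with the lysate overnight, and the time-resolved FRET ratio at 665/620 nm was corrected for background. Data are given as percent inhibition of IKZF1 signal relative, on each plate, to vehicle and a reference degrader, set at 0% and 100% respectively.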

HEK293FT dCK*-only = assay: relative growth in counter assay (no AraC = 100%, AraC + DMSO = 0%); higher = more growth rescue independent of IKZF1; conditions: compound concentration: 5 uM; AraC concentration: 0.3 uM; overnight pretreatment + 4 days AraC
How it was run: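 Counter assay in HEK293FT cells expressing dCK* alone (300/well, 384-well). Cells received 5 μM compound 2 h after seeding, then after overnight at 37 °C a nucleoside suicide substrate at 0.3 μM plus medium for 4 days. On day 5, Hoechst 33342-stained nuclei were counted by imaging. Relative growth was normalised per plate to wells without suicide substrate (100%) and substrate plus vehicle (0%).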

HEK293FT dCK*-IKZF1 = assay: relative growth recovery (pomalidomide 10 uM = 100%, DMSO = 0%); higher = more growth rescue (IKZF1 fusion degradation); conditions: compound concentration: 5 uM; AraC concentration: 0.3 uM; overnight pretreatment + 4 days AraC
How it was run: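 Means of duplicates from different days are given for growth recovery, normalised per plate against a reference degrader and vehicle. The reference degrader set the 100% level and vehicle the 0% level. HEK293FT cells stably expressing a deoxycytidine kinase–IKZF1 fusion (300/well, 384-well) received 5 μM compound 2 h after seeding and, after overnight at 37 °C, 0.3 μM of a nucleoside suicide substrate plus medium for 4 days. Nuclei stained with Hoechst 33342 were then counted by whole-well imaging on day 5.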

IKZF1 (dCK*-IKZF1 fusion in HEK293FT), sequence (Q13422 whole entry, looked up, the tested form may be a part): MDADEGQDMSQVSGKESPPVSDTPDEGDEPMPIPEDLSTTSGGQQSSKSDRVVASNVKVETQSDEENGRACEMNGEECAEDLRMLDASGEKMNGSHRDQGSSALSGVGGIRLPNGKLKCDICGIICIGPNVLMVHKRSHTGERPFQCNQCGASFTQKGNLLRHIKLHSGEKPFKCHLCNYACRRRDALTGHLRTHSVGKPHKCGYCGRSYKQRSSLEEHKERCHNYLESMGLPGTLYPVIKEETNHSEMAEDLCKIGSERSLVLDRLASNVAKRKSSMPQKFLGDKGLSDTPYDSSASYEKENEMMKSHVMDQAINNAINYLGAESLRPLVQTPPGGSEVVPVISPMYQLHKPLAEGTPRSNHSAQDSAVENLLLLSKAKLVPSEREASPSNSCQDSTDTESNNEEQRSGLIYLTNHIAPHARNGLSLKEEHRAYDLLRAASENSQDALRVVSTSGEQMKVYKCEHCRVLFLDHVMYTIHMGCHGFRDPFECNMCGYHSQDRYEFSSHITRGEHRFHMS

Structure (SMILES) | inhibition of IKZF1 HTRF signal [1] | relative growth in counter assay (HEK293FT dCK*-only) | relative growth recovery (HEK293FT dCK*-IKZF1)
CCOc1ccccc1-n1c(C(C)N2CCN(C(=O)COc3ccc(Cl)cc3)CC2)nc2ccccc2c1=O (stereo not given) [Erastin] | -51.3% | -4.63% | -1.44%
N#Cc1cn([C@@H]2O[C@H](CO)[C@@H](O)[C@H]2O)c2ncnc(N)c12 [toyocamycin] | 44.4% | -34.2% | -12.9%
Clc1ccccc1C(c1ccccc1)(c1ccccc1)n1cccn1 | -25.1% | 1.96% | -1.69%
CCCCCCCCCCC(=O)O[C@H]1CC[C@H]2[C@@H]3CCC4=CC(=O)CC[C@]4(C)[C@H]3CC[C@]12C [Testosterone (undecanoate)] | -31.5% | 4.31% | -0.23%
C=C1[C@@H](C)[C@H]2[C@H](Cc3ccccc3)NC(=O)[C@]23OC(=O)/C=C/[C@H](O)CCC[C@@H](C)C/C=C/[C@H]3[C@@H]1O [Cytochalasin B] | 32.2% | -30.2% | -8.39%
C[C@H]1CCC/C=C/C2C[C@H](O)C[C@H]2[C@H](O)/C=C/C(=O)O1 (stereo not given in full) [brefeldin-a] | 2.49% | -32.6% | -10%
CC[C@@H](C(=O)O)C1CC[C@H](C)C([C@@H](C)[C@H](O)[C@H](C)C(=O)[C@H](CC)C2O[C@]3(C=C[C@@H](O)[C@]4(CC[C@@](C)(C5CC[C@](O)(CC)[C@H](C)O5)O4)O3)[C@H](C)C[C@@H]2C)O1 (stereo not given in full) [Salinomycin (Procoxacin)] | -5.47% | -10.3% | -1.1%
Cc1cc(C(C#N)c2ccc(Cl)cc2)c(Cl)cc1NC(=O)c1cc(I)cc(I)c1O (stereo not given) | -5.04% | -3.81% | -0.555%
CO[C@H]1[C@H](O)[C@H](O[C@H]2CC[C@@]3(C=O)[C@H](CC[C@@H]4[C@@H]3CC[C@]3(C)[C@@H](C5=CC(=O)OC5)CC[C@]43O)C2)O[C@@H](C)[C@@H]1O [Peruvoside] | 94.1% | -34.2% | -12.7%
CC[C@@]1(C2O[C@@H](C3O[C@@](O)(CO)[C@H](C)C[C@@H]3C)C[C@@H]2C)CC[C@H]([C@]2(C)CC[C@]3(C[C@H](O)[C@@H](C)[C@@H]([C@@H](C)[C@@H](OC)[C@H](C)C(=O)O)O3)O2)O1 (stereo not given in full) | 9.03% | -4.55% | -0.68%
NCC1(CC(=O)O)CCCCC1 | -1.54% | -10.5% | -0.56%
C[C@]12CC[C@H](O)C[C@H]1CC[C@@H]1[C@@H]2CC[C@]2(C)[C@@H](C3=CC(=O)OC3)CC[C@]12O [digitoxigenin] | 40.7% | -34.6% | -12.2%
O=c1n(Cl)c(=O)n(Cl)c(=O)n1Cl | -9.26% | -2.72% | -1.44%
ClC(C=C3)=C(Cl)C=[C@@]3[C@H]2C1=CC=CC=C1[C@H](NC)C2 [indatraline] | 28.4% | 0.14% | -3.33%
CC[C@H]1C2CC3[C@@H]4N(C)c5ccccc5[C@]45C[C@@H](C2C5O)N3[C@@H]1O (stereo not given in full) | -0.05% | 5.04% | 1.42%
